# Measured values published in PubChem BioAssay (NCI).
# This is part of a sample that, as a whole, favours compounds with a hit. Of some 83,000 tested, about 20% had one in any assay.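 In brief: 96-well plates, 48 h treatment, single concentration, percent growth endpoint.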 A number with no mark means an inactive call. Activity calls are given as the source filed them. How the source made its calls: active means growth percent below 10; inactive means the rest.
# How the values were obtained:
# Experiment in all cases: NCI-60 one-dose screen, 48 h (100 = growth as untreated, 0 = no growth, -100 = all killed)
# Conditions in all cases: 10 µM unless noted
# DU-145 prostate = test system: DU-145 prostate
# K-562 leukemia = test system: K-562 leukemia
# MALME-3M melanoma = test system: MALME-3M melanoma
# MDA-MB-231 breast = test system: MDA-MB-231 breast
# RXF 393 renal = test system: RXF 393 renal
# SF-268 CNS = test system: SF-268 CNS
# SF-295 CNS = test system: SF-295 CNS
# SF-539 CNS = test system: SF-539 CNS
# UACC-257 melanoma = test system: UACC-257 melanoma
# M14 melanoma = test system: M14 melanoma
# HCT-15 colon = test system: HCT-15 colon
# HT29 colon = test system: HT29 colon
# SNB-75 CNS = test system: SNB-75 CNS
# SNB-19 CNS = test system: SNB-19 CNS
# U251 CNS = test system: U251 CNS
# PC-3 prostate = test system: PC-3 prostate
# SK-MEL-5 melanoma = test system: SK-MEL-5 melanoma
# UACC-62 melanoma = test system: UACC-62 melanoma
# LOX IMVI melanoma = test system: LOX IMVI melanoma
# SK-MEL-28 melanoma = test system: SK-MEL-28 melanoma
Compound,growth (DU-145 prostate),growth (K-562 leukemia),growth (MALME-3M melanoma) [%],growth (MDA-MB-231 breast) [%],growth (RXF 393 renal) [%],growth (SF-268 CNS) [%],growth (SF-295 CNS) [%],growth (SF-539 CNS) [%],growth (UACC-257 melanoma) [%],growth (M14 melanoma) [%],growth (HCT-15 colon),growth (HT29 colon) [%],growth (SNB-75 CNS) [%],growth (SNB-19 CNS) [%],growth (U251 CNS) [%],growth (PC-3 prostate) [%],growth (SK-MEL-5 melanoma) [%],growth (UACC-62 melanoma) [%],growth (LOX IMVI melanoma),growth (SK-MEL-28 melanoma) [%]
CCOc1cccc(/C(N)=N/C(N)=N/c2nc3ccccc3s2)c1,83.4%,77.3%,115,74.3,110,86.5,37.7,104,113,93.2,49.9%,106,87.9,87.8,58.3,46.4,92.2,81.4,13.2%,105
Cc1cc(C)cc(NC2=C(Cl)C(=O)c3nc(C)ccc3C2=O)c1,2.27% (active),6.63% (active),76.1,53.8,75,85.2,77.2,71.5,30.1,72.8,9.74% (active),107,96.4,75.9,89.8,59.4,69,92.7,-3.79% (active),81.8
O=C(CSc1nc2ccccc2c(=O)n1-c1ccccc1)N/N=C/c1ccc(Oc2ccc(Br)cc2)cc1,38.3%,62.5%,54.9,50.9,62.2,84.3,83.7,68.7,93.7,56.3,63.7%,38.2,57.8,39.9,21.5,71.8,59.1,68.8,21%,70.9
Nc1ccc(Nc2ncnc3sc4c(c23)CCN(Cc2ccccc2)C4)cc1,106%,96.7%,103,86.6,91.2,101,97.8,78.5,106,106,100%,101,88.7,97.2,102,89.1,96.6,87.8,101%,102
Cc1ccccc1Nc1nc(SC(C)C)nc(-c2ccccc2)c1C#N,76.6%,46.3%,66.3,67.9,28.1,57,23.8,28.1,107,77.2,58.2%,53.2,101,19.9,33.8,80.8,85.2,92.3,10.5%,87.3
N#Cc1c(-c2cccs2)cc(-c2cnccn2)nc1SCC(=O)N/N=C/c1ccc(Cl)cc1,104%,96.7%,115,94.9,92.2,102,98.7,100,110,111,98.5%,104,95.8,105,100,93.9,101,91.3,92%,110
O=C(/C=C/c1cccc(F)c1)c1cccc(OCCCCOc2cccc(C(=O)/C=C/c3cccc(F)c3)c2)c1,107%,100%,101,95.9,107,99.7,105,110,105,103,97.6%,106,102,94,105,97.6,98.6,94.8,95.2%,105
CC(=O)c1cc(C(=O)N2c3ccccc3Sc3ccccc32)n2c1ccc1ccccc12,75%,23.6%,62,97.4,66.9,67.5,41,69.1,51.8,40.8,41.6%,30,38.7,57.8,48.6,46.1,44.1,33.9,58.9%,61.1
